Hit rate of the full screen: of about 220,000 compounds, about 2,000 (0.91%) were called active. About 2% were inconclusive and are not listed. No stated cut-off is given here; in the data, inconclusive means inhibition above about 80% without an active follow-up result; inactive means below that; test concentration not stated here. These entries were drawn from the full list. Results with a measured potency or affinity are listed apart.
Test: M. tuberculosis H37Rv growth inhibitors, H37Rv strain (AID 1626);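 further: bacteria incubated seven days before Alamar blue readout; 0% = bacteria only wells and 100% = bacteria with antibiotic wells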
Details: active compounds read high, concentration not given here

For `CC(=O)Nc1ccc(S(=O)(=O)N2CCN(C(C)CCc3ccccc3)CC2)cc1` (stereo unspecified), which inhibition is on record?
The inhibition was -9.9% (inactive).

For `CCc1ccc(OCCCC(=O)O)c(Br)c1`, which inhibition is on record?
Its inhibition is -8.18% (inactive).

Which inhibition does the source give for `COC(=O)c1ccc(COc2ccc3c4c(c(=O)oc3c2)CCC4)o1` here?
The inhibition was -7.47% (inactive).

Which inhibition does the source give for `Cc1cc(C)n2nc(SCC(=O)N/N=C/c3cccc(Br)c3)nc2n1` here?
Its inhibition is -4.74% (inactive).

For `O=C(NC1(C(F)(F)F)C(=O)Nc2c1c(=O)[nH]c(=O)n2Cc1ccco1)C1CC1` (stereo unspecified), which inhibition is on record?
The inhibition was 1% (inactive).

For `C=CCNC(=O)CSc1nnc(-c2ccccc2Cl)n1-c1c(C)n(C)n(-c2ccccc2)c1=O`, which inhibition is on record?
Its inhibition is -3.15% (inactive).

Which inhibition does the source give for `COc1ccc(CCNC(=O)CSc2cn(Cc3cccc(C)c3)c3ccccc23)cc1OC` here?
Its inhibition is 4.76% (inactive).

Which inhibition does the source give for `O=c1[nH]c(CN(CCO)CCO)nc2c1C1(CCCCC1)Cc1ccccc1-2` here?
Its inhibition is 8.33% (inactive).

Which inhibition does the source give for `O=c1[nH]c(NCCO)nc2c1C1(CCCC1)Cc1ccccc1-2` here?
The inhibition was -4.7% (inactive).

Which inhibition does the source give for `CCc1nc2c(c(=O)[nH]1)C1(CCCC1)Cc1ccccc1-2` here?
Its inhibition is 12.8% (inactive).

With `O=c1[nH]c(NCCO)nc2c1C1(CCCCC1)Cc1ccccc1-2` as the compound, how does the inhibition read?
Its inhibition is -9.4% (inactive).

With `COc1cccc2c3c(c(C)nc12)CC(C)O3` (stereo unspecified) as the compound, how does the inhibition read?
Its inhibition is -3.67% (inactive).

For `Cc1cc2c(C)nc3ccccc3c2o1`, which inhibition is on record?
Its inhibition is -3.45% (inactive).

For `Cc1cc(C(=O)NNC(=O)CCCCC(=O)NNC(=O)c2cc(C)[nH]n2)n[nH]1`, which inhibition is on record?
The inhibition was 1.69% (inactive).

Which inhibition does the source give for `O=C(CCCSc1nc(-c2ccco2)cc(C(F)(F)F)n1)Nc1ccc2c(c1)OCO2` here?
Its inhibition is 6.6% (inactive).

Which inhibition does the source give for `Cc1noc2ncnc(Sc3ccccc3Cl)c12` here?
Its inhibition is 8.85% (inactive).

For `Cc1ccccc1Sc1ncnc2onc(C)c12`, which inhibition is on record?
The inhibition was -3.01% (inactive).

For `CCn1c(SCc2ccc(C(=O)Nc3nccs3)cc2)nnc1-c1ccc(NC(C)=O)cc1`, which inhibition is on record?
The inhibition was 0.27% (inactive).

For `CCn1c(SCc2ccc(C(=O)Nc3nccs3)cc2)nnc1-c1ccc(N)cc1`, which inhibition is on record?
Its inhibition is 2.31% (inactive).

Which inhibition does the source give for `COC(=O)CNC(=O)c1cn(CC(C)C)c(=O)c2cc(OC)c(OC)cc12` here?
Its inhibition is -2.81% (inactive).

With `CC1CC(=O)c2cnc(N3CCOCC3)nc2C1` (stereo unspecified) as the compound, how does the inhibition read?
Its inhibition is 5.78% (inactive).

With `O=C(CSc1nnnn1C1CCCC1)NCc1ccccc1` as the compound, how does the inhibition read?
The inhibition was -3.18% (inactive).

For `N=c1n(CCN2CCCCC2)c2ccccc2n1CC(O)COc1ccccc1` (stereo unspecified), which inhibition is on record?
Its inhibition is -5.72% (inactive).

With `CCCCn1c(=N)n(CC(O)COc2cccc(C)c2)c2ccccc21` (stereo unspecified) as the compound, how does the inhibition read?
Its inhibition is 0.69% (inactive).

For `CCCn1c(=N)n(CC(O)COc2cccc(C)c2)c2ccccc21` (stereo unspecified), which inhibition is on record?
Its inhibition is 4.16% (inactive).

For `COc1ccc(OCC(O)Cn2c(=N)n(CCN3CCOCC3)c3ccccc32)cc1` (stereo unspecified), which inhibition is on record?
The inhibition was 3.12% (inactive).

Reference: PubChem BioAssay AID1626 (SRMLSC, 2009)
